# Source: PubChem
# HT1080 IDH1KD tx – HT-1080 IDH1 knockdown cell toxicity (counter line) | HT-1080 IDH1 knockdown viability, ATP luminescence, 48 h | Potency, µM (titrated, usually from 46.1 µM), inactives show top-dose activity, negative = toxicity, hits mostly cytotoxic | 2% of 360,000 active;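 note: 0% = DMSO wells and -100% = cell-free medium wells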
#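 Viability of IDH1-knockdown HT-1080 fibrosarcoma cells was assessed by CellTiter-Glo after 48 h at 37 °C with titrated compound; concentration-effect curves were classified by fit quality and response size.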
# S2 tox – cell viability loss in ATXN counter-screen | S2 cells (HEK-293 line with an ATXN2-luciferase reporter) viability, CellTiter-Fluor protease fluorescence, 24 h | Potency, µM (doses to about 56.7 µM), most hits filed as cytotoxic | 0.49% of 400,000 active; note: nearly all actives have a fitted effect of over 40% in size
# TGFb inhibitor – inhibitors of TGF-b signaling; HepG2 CAGA-GFP TGF-b/SMAD3 reporter, GFP fluorescence, 18 h; TGF-beta stimulated, 500 pg/mL final; Potency, µM (titrated, usually from 46.1 µM), without a hit: at the top dose activity, negative = inhibition, hits mostly inhibitors; 1.2% of 410,000 active; note: % is set by controls: 0 for no effect and ±100 for the full control effect; nearly all actives have a fitted effect of over 65% in size
#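 GFP signal (ex488/em500-530) from TGF-beta-stimulated HEPG2 CAGA-GFP cells, 500 pg/mL final, 18 h at 37 degrees C in DMEM plus 1% FBS, normalized to unstimulated and DMSO-stimulated controls.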
# HT1080NT lethal – kills 2HG-producing HT-1080-NT fibrosarcoma cells. HT-1080-NT fibrosarcoma viability, CellTiter-Glo ATP luminescence, 48 h. Potency, µM (top dose mostly 46.1 µM), inactives show at the top dose activity, negative = less viability, hits mostly cytotoxic. 1.6% of 360,000 active;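 note: NT is the 2HG producing partner of a matched IDH1 knockdown line; 0% = DMSO-treated cells and -100% = media-only wells without cells; nearly all actives have a fitted effect of over 55% in size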
#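 Toxicity toward the 2HG-producing NT line was scored as %Activity, normalised to DMSO and no-cell wells, from CellTiter-Glo luminescence after 48 hours' treatment.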
# ATXN2 expr inh – ATXN2 expression inhibition; HEK-293 ATXN2-luciferase reporter, luminescence, 24 h; Potency, µM (series often up to 57 µM), for the others: at the highest dose activity change, negative = inhibition, hits mostly inhibitors; 0.72% of 360,000 active; note: % is set by controls: 0 for no effect and ±100 for the full control effect; nearly all actives have a fitted effect of over 55% in size
#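 ATXN2-luciferase reporter cells (luciferase flanked by upstream and downstream ATXN2 gene portions) were treated 24 h at 37 °C with compounds at up to 57 uM. SteadyGlo luminescence gave expression; GF-AFC fluorescence gave viability.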
# HepG2 tox-1 – kills HepG2 cells in TGF-b inhibitor counter-screen. HepG2 CAGA-GFP viability, ATP luminescence, 18 h. Potency, µM (titrated, usually from 46.1 µM), inactives show at the top dose activity change, negative = cytotoxicity, most hits filed as cytotoxic. 0.76% of 410,000 active. AID 588856
#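 CellTiter-Glo luminescence gave cytotoxicity after 18 hours at 37 degrees C. The cells were HepG2 CAGA-GFP in 1% FBS DMEM, stimulated with 500 pg/mL TGF-beta after compound addition. %Activity was normalised to no-cell wells (complete cell-killing) and DMSO (no toxicity), and curves were fitted and classified.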
# TGFb CAGA inh – TGF-b pathway inhibition, cherry-pick retest; 63% of 1,600 active; AID 720534; HepG2 CAGA-GFP TGF-b reporter, GFP fluorescence, 18 h; cells stimulated with TGF-beta, 500 pg/mL; shares compounds with TGFb inhibitor; Potency, µM (top dose mostly 46.1 µM), without a hit: top-dose activity, negative = inhibition, most hits filed as inhibitors; note: % is set by controls: 0 for no effect and ±100 for the full control effect; nearly all actives have a fitted effect of over 65% in size
# HepG2 tox-2 – toxic to HepG2 cells in TGF-b counterscreen | shares compounds with TGFb inhibitor | HepG2 CAGA-GFP viability, ATP luminescence, 18 h; cells stimulated with TGF-beta, 500 pg/mL | Potency, µM (doses to about 46.1 µM), for inactives: at the top dose activity, negative = cytotoxicity, actives largely listed as inhibitors | 27% of 1,600 active; note: % is set by controls: 0 for no effect and ±100 for the full control effect; nearly all actives have a fitted effect of over 70% in size
# TGFb CCL64 inh – blocks TGF-b signaling in CCL64 reporter cells. shares compounds with TGFb inhibitor. AID 720536. CCL64 CAGA-GFP reporter, TGF-b stimulated, GFP fluorescence, 18 h. Potency, µM (highest dose often 46.1 µM), inactives show at the top dose activity, negative = inhibition, hits mostly inhibitors. 41% of 1,600 active; note: nearly all actives have a fitted effect of over 65% in size
# TGFb COP inh – validation of TGF-b inhibitors in HepG2 COP promoter reporter; AID 720537; Potency, µM (top dose mostly 46.1 µM), inactives show at the top dose activity, negative = inhibition, usual class: inhibitors; shares compounds with TGFb inhibitor; HepG2 COP-GFP TGF-b reporter, GFP fluorescence, 18 h; cells stimulated by added recombinant TGF-beta; 3% of 1,600 active; note: nearly all actives have a fitted effect of over 70% in size
# * hit, by the source's call; i = inactive; u = inconclusive; x = not tested or not shown. Sampled rows, rich in hits. Any-hit rate of the full collection: about 3.8%. Calls come from the whole dose curve; as a rule, active = well fitted curve in the direction sought with a large enough effect; inconclusive = small, poorly fitted or top-dose-only effect, or another doubt; inactive = no such curve, though single readings can be large; an effect the other way counts as inactive or inconclusive. Potency is the fitted concentration of half-maximal effect.
SMILES,HT1080 IDH1KD tx,S2 tox,TGFb inhibitor,HT1080NT lethal,ATXN2 expr inh,HepG2 tox-1,TGFb CAGA inh,HepG2 tox-2,TGFb CCL64 inh,TGFb COP inh
COC(C(=O)C(O)C(C)O)C1Cc2cc3cc(OC4CC(OC5CC(O)C(O)C(C)O5)C(O)C(C)O4)c(C)c(O)c3c(O)c2C(=O)C1OC1CC(OC2CC(OC3CC(O)C(OC)C(C)O3)C(O)C(C)O2)C(O)C(C)O1 (stereo not given),0.01µM*,u,1µM*,u,10µM*,17%,0.37µM*,0.092µM*,1.6µM*,16%
COc1ccc(NC(=O)C(c2ccc(OC)cc2)n2c(=O)c(-c3cc4ccccc4[nH]3)nc3ccccc32)cc1 (stereo not given),-22%,x,x,u,x,x,x,x,x,x
CC(=O)Nc1cc(OC(C)=O)c2nonc2c1OC(C)=O,3.5µM*,x,2.8µM*,6.3µM*,u,6.3µM*,4.1µM*,7.3µM*,21µM*,9.2µM*
CC(=O)c1ccc(C(=O)NCC2Cc3cccc(-c4ncccn4)c3O2)cc1 (stereo not given),x,i,x,x,x,x,x,x,x,x
O=C(c1[nH]c(C(F)(F)F)nc1-c1ccccc1)N1CCN(c2cccc(C(F)(F)F)n2)CC1,1.8µM*,i,11µM*,1.3µM*,-8%,-29%,16µM*,-18%,13µM*,0%
Cc1cc(CNC(=O)c2cnn(-c3ncc4c(n3)-c3ccccc3CCC4)c2C2CC2)on1,x,i,x,x,x,x,x,x,x,x
CC[C@]12c3[nH]c4cc(-c5ccco5)ccc4c3CCN1C(=O)[C@@H](CC(=O)NCc1cccc(C(F)(F)F)c1)C[C@@H]2C(=O)N1CCN(C(=O)c2ccco2)CC1,-21%,u,11µM*,-11%,u,-5%,4.1µM*,-27%,u,18%
Fc1ccc(CNc2nc(-c3ccccc3)nc3ccccc23)cc1,-18%,i,18µM*,u,-11%,2%,u,u,u,33%
Oc1ccc(CN2CCC(Cc3ccccc3)CC2)c2cccnc12,5.8µM*,i,7.1µM*,u,u,-38%,u,u,2.6µM*,19%
CC1CCC(C(C)C)C(OC(=O)CSc2nc(N)cc(=O)[nH]2)C1 (stereo not given),-3%,i,-12%,-2%,-12%,-25%,x,x,x,x
Cc1c(C(=O)OCC(O)=C(C#N)c2nc3ccccc3[nH]2)oc2ccc(Br)cc12,3%,i,0%,3%,0%,-10%,x,x,x,x
Cc1cc(/C=C2\C=Cc3ccccc32)cc(C)c1N,x,x,u,x,x,-50%,x,x,x,x
COc1ccc(C(=O)On2c(-c3ccc(Br)cc3)nc3ccccc3c2=O)cc1,u,u,13µM*,u,u,-18%,12µM*,21µM*,21µM*,12%
CCCCCC1Nc2cc(C(F)(F)F)c(S(N)(=O)=O)cc2S(=O)(=O)N1 (stereo not given),x,i,x,x,-1%,x,x,x,x,x
Cc1ccc(-c2csc(C(C)(O)c3cccc(F)c3)n2)cc1C (stereo not given),u,i,u,u,-16%,-98%,x,x,x,x
COc1ccc([C@H]2CC(=O)C=C(c3cccc(Br)c3)C2)cc1OC,-29%,u,4.5µM*,-28%,0%,12%,u,-28%,u,28%
CC(C)C[C@@H](CN1CCC[C@@H]1CN1C(=S)NC[C@@H]1Cc1ccc(O)cc1)N1C[C@H](Cc2ccc(O)cc2)N(CC2CCCCC2)C1=S,u,25µM*,7.1µM*,23µM*,u,-89%,16µM*,u,5.8µM*,u
CCN1CCN(S(=O)(=O)c2ccc(Cl)c(C(=O)N(C)CCOc3ccc(Cl)cc3)c2)CC1,u,i,14µM*,u,-29%,-9%,13µM*,u,u,12%
CCOC(=O)[C@]12CCC=C1N(CCC1=CCCCC1)C(=O)[C@H](CC(=O)NCC1CCCCC1)C2,u,i,x,-11%,5%,x,x,x,x,x
